12-LOX inh – blocks human arachidonate 12S-lipoxygenase | P18054 | purified 12hLO, xylenol orange hydroperoxide absorbance | Potency, µM (top dose mostly 108 µM), without a hit: top-dose activity change, negative = inhibition, hits mostly inhibitors | 580,000 compounds, 1.1% hits | AID 1671190; note: potency is the fitted concentration of half-maximal effect
Target sequence (P18054 whole entry, looked up): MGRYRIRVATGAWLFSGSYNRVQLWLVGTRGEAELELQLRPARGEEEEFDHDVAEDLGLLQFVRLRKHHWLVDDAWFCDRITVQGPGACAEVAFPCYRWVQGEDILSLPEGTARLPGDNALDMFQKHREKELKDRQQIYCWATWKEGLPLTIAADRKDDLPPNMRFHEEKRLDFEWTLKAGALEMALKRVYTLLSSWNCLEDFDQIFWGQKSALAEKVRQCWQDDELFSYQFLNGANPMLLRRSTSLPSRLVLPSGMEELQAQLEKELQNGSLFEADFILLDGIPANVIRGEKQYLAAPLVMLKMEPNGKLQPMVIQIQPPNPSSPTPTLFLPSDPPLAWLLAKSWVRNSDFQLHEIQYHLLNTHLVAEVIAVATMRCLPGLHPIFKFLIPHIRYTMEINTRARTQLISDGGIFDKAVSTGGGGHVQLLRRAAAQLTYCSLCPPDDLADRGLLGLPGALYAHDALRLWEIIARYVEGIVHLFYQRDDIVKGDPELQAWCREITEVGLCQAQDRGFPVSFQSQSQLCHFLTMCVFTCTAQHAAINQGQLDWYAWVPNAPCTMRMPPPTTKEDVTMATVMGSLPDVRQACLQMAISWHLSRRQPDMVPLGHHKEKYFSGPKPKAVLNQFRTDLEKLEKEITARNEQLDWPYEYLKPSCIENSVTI
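Purified human 12hLO at 150 nM in 25 mM Hepes, 0.01% Triton X-100, pH 7.0, preincubated 15 min at room temperature with compound. Reaction started with 40 uM arachidonic acid, 30 min at room temperature. Hydroperoxide measured by Fe-xylenol orange, 573/405 nm absorbance ratio.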
DT40 TDP1 no CPT – qHTS for Inhibitors of human tyrosyl-DNA phosphodiesterase 1 (TDP1): qHTS in cells in absence of CPT | DT40 Tdp1-/- hTDP1 cells, no CPT, ATP luminescence, 48 h | Potency, µM (top dose mostly 46.2 µM), inactives show at the highest dose activity change, negative = growth inhibition, hits mostly inhibitors | 420,000 compounds, 15% hits | AID 686978, 2013; note: potency is the fitted concentration of half-maximal effect; nearly all actives have a fitted effect of over 55% in size
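No-CPT arm: Tdp1-/-;hTDP1 DT40 cells (400/well) plus compounds, incubated ≥48 hr at 37 °C. Readout CellTiter-Glo luminescence.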
IL1B secr inh – inflammasome signaling inhibition, IL-1 beta readout. AID 743279. THP-1 LPS/ATP IL-1B secretion, AlphaLISA, 16 h; active compounds read low. 360,000 compounds, 4.7% hits. activity change, % at 57.5 µM; in the data active = activity change below about -50%; inconclusive = mostly about -30% to -49%
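Secreted IL-1B measured by AlphaLISA bead assay after 16 h compound exposure of THP-1 cells; compounds (final up to 57.5 uM) added 1 h before LPS (250 ng/mL) and ATP (1.25 mM) stimulation; lower signal means less secretion.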
HT1080 IDH1KD tx – toxicity to HT-1080 IDH1 knockdown cells (counter line); HT-1080 IDH1 knockdown viability, ATP luminescence, 48 h; Potency, µM (top dose mostly 46.1 µM), inactives show at the highest dose activity, negative = toxicity, most hits filed as cytotoxic; 360,000 compounds, 2% hits; AID 686971;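 note: potency is the fitted concentration of half-maximal effect; 0% = DMSO wells and -100% = cell-free medium wells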
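Cytotoxicity counter-line: IDH1KD HT-1080, 48 h, CellTiter-Glo. Curves classed by r2, magnitude and activity.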
TDP1 cell CPT – growth inhibition of DT40 Tdp1-/-;hTDP1 cells with camptothecin (screen for TDP1 inhibitors); chicken DT40 Tdp1-/-;hTDP1 cells + 20 nM CPT, ATP luminescence, 48 h; Potency, µM (highest dose often 46.2 µM), for the others: at the highest dose activity change, negative = growth inhibition, most hits filed as inhibitors; 420,000 compounds, 12% hits; note: potency is the fitted concentration of half-maximal effect; nearly all actives have a fitted effect of over 55% in size
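Cell growth measured by CellTiter-Glo luminescence after a minimum 48 h, 37 C compound exposure with 20 nM CPT in Tdp1-knockout DT40 cells stably expressing hTDP1, seeded 400/well; qHTS titration format.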
HT1080NT lethal – kills 2HG-producing HT-1080-NT fibrosarcoma cells; AID 686970; HT-1080-NT fibrosarcoma viability, CellTiter-Glo ATP luminescence, 48 h; Potency, µM (doses to about 46.1 µM), for inactives: at the highest dose activity, negative = less viability, usual class: cytotoxic; 360,000 compounds, 1.6% hits;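 note: NT is the 2HG producing partner of a matched IDH1 knockdown line; potency is the fitted concentration of half-maximal effect; 0% = DMSO-treated cells and -100% = media-only wells without cells; nearly all actives have a fitted effect of over 55% in size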
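Viability by CellTiter-Glo luminescence after 48 h compound exposure at 37C of HT-1080-NT cells (750/well, RPMI, 5% FBS). % activity scaled between DMSO wells and medium-only wells, then curve-fitted and categorized by curve class.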
An asterisk follows results filed as active; u = inconclusive; x = no result given; [ ] = dose if it differs, or a comment. Only a selection was taken, and hits are over-represented in it overall. Unless noted, calls come from the whole dose curve; as a rule, active = well fitted curve in the direction sought with a large enough effect; inconclusive = small, poorly fitted or top-dose-only effect, or another doubt; inactive = no such curve, though single readings can be large; an effect the other way counts as inactive or inconclusive. Unless noted, % is set by controls: 0 for no effect and ±100 for the full control effect.

SMILES	12-LOX inh	DT40 TDP1 no CPT	IL1B secr inh	HT1080 IDH1KD tx	TDP1 cell CPT	HT1080NT lethal
COc1ccc(Nc2nnc(Cc3ccncc3)c3ccccc23)c(OC)c1	9.5%	-28.3%	-57.0*	2.5%	-25.2%	-0.6%
O=C(NCc1ccccc1)C1C(c2ccc3c(c2)OCO3)=Nc2ccccc2N1C(=O)c1cccc(C(F)(F)F)c1 (stereo not drawn)	u	u	-20.5	-14.1%	16.4µM*	-5.4%
O=C(CCc1c[nH]c2ccccc12)OCc1ccccc1	-25.8%	x	x	x	x	x
CCOc1ccc(C(=O)c2cnc3ccc(Cl)cc3c2S(=O)(=O)c2ccc(C)cc2)cc1	4.9%	5.17µM*	x	x	5.8µM*	x
CN(Cc1ccccc1F)C(=O)c1ccccc1Sc1ccccc1C#N	0.0%	u	-66.1*	-9.5%	u	-18.5%
O=C(COc1cccc(Cl)c1)N/N=C\c1cc2ccccc2nc1Cl	20.3%	u	12.1	4.1%	u	6.8%
CCOC(=O)c1c(C)[nH]c(C(=O)N/N=C\c2ccccc2Cl)c1C	29.2%	16.4µM*	0.0	14.6µM*	16.4µM*	u
Cc1ccc(C(=O)Nc2ccc(Cl)c(C(F)(F)F)c2)c(Cl)c1	2.7%	x	x	x	x	x
O=C(NCC1CC1)c1cc2c(c(-c3cccc(-c4ccccc4F)c3)n1)[C@@H](CCO)N(C(=O)CC1CC1)C2	-6.8%	u	-59.5*	u	20.6µM*	20.6µM*
O=C(Cn1nc(Cl)nc1Cl)c1ccccc1	20.7%	14.6µM*	-10.1	-5.6%	u	-19.5%
CCOC(=O)c1c(C)c(C(=O)Nc2ccc(C)c(F)c2)c(C)n1C	2.0%	x	x	x	x	x
CC1=C(C(=O)Nc2cc(C)cc(C)c2)C2(CCCCCC2)OC1=O	1.5%	x	x	x	x	x
O=C1C(n2ccc3ccccc32)c2ccccc2N1Cc1ccc(C(F)(F)F)cc1 (stereo not drawn)	31.6µM*	x	x	x	x	x
Cc1ccccc1OCC(=O)N/N=C/c1cc2ccccc2nc1Cl	-8.6%	14.6µM*	-6.5	-20.7%	14.6µM*	-15.9%
COc1ccc(N2CCN(c3cc(C)nc4nc(-c5ccc(C)cc5)nn34)CC2)cc1	-9.4%	-2.7%	x	x	-1.2%	x
COc1ccc(CCC(=O)NCCc2csc(-c3ccc(F)cc3)n2)cc1	2.0%	u	x	x	u	x
CC[N+](C)(CC)CC(=O)OCC1C(C)C=C(C)CC1C (stereo not drawn)	u	8.2µM*	-10.9	5.3%	u	10.8%
O=C(CN1CCN(c2ccccc2O)CC1)Nc1ccccc1C(=O)NCCc1ccccc1	u	16.4µM*	-1.9	-1.2%	23.1µM*	-0.2%
O=C(NCCS(=O)(=O)N1CCN(c2ccc(F)cc2)CC1)c1cc(=O)c2ccccc2o1	2.2%	u	x	x	u	x
COc1ccc(C2CCc3cc4c(cc3C2=NO)OCO4)cc1OC (stereo not drawn)	-19.1%	14.6µM*	-5.3	-22.7%	u	-0.8%
CN(c1nc2c(c(=O)n(C)c(=O)n2C)n1CC(=O)c1ccccc1)C1CCCCC1	-8.7%	23.1µM*	-1.1	-0.6%[9.24 µM]	u	-6.3%
COc1ccc(-c2coc3c(C(=O)NCc4ccccc4)cccc23)c(C)c1	u	u	-18.4	u	u	u
CCOc1cccc(C(=O)Nc2cccc(-c3nnc(-c4ccc(C)cc4)o3)c2)c1	u	u	0.0	-1.6%	18.4µM*	-7.6%
O=C([C@H]1C[C@H](Oc2ccccc2)CN1C(=O)c1ccccc1)N1CCOCC1	17.0%	x	x	x	x	x
COc1cc(C(O)c2nc3ccccc3s2)cc(OC)c1OC (stereo not drawn)	0.0%	9.2µM*	9.4	-10.8%	4.11µM*	-11.5%
CCN(CC)CCSc1nc2ccccc2n1Cc1ccccc1	u	16.4µM*	-17.9	-9.2%	u	-9.8%
